# Test results reported in PubChem BioAssay AID485344 (National Center for Advancing Translational Sciences (NCATS), 2010).
# In all, about 340,000 compounds went through this assay and about 6,900 (2%) were called active. Shown is part of a subset that was picked to be rich in actives. Values without a mark were called inactive. No stated cut-off is given here; in the data, active means inhibition above about 30%; inactive means below that, where a call was filed.
# Target: D(2) dopamine receptor (Homo sapiens) (UniProt P14416)
# Assay: HTS Assay for Allosteric Antagonists of the Human D2 Dopamine Receptor: Primary Screen for Antagonists; further: 0% is about no effect
# Details: HEK293 TREx D2 cells, calcium flux, dopamine EC80; at 10 µM; active compounds read high
# From the text: NIH Chemical Genomics Center [NCGC] NIH Molecular Libraries Probe Centers Network [MLPCN] MLPCN Grant: NS064831-01 Assay Submitter (PI): David Sibley Dopamine receptors (DARs) are involved in the etiology and/or therapy of a number of neuropsychiatric and endocrine disorders. For instance, all receptor-based antiparkinsonian drugs work via stimulating the D2 DAR subtype whereas all FDA-approved antipsychotic agents are antagonists of this receptor. […] There are three different types of allosteric modulators that we are seeking, two of which will stimulate or augment receptor signaling, allosteric agonists and potentiators, while the third, allosteric antagonists, will attenuate receptor signaling. The present primary screening assay measures compound antagonism after an EC80 addition of dopamine by tracking calcium flux in a […], inducible Hek293 Trex D2 cell line.
# Freshly passaged cells are plated in 1536 well black, clear bottom plates at a density of 4000 cells/well in 3 ul of complete media containing 1x tetracycline inducer. After an overnight incubation at 30 C in 5% CO2, cells are loaded with 2 ul of the no wash Calcium Assay Kit (ABD Bioquest) and incubated at room temperature for 30 to 90 minutes. Agonist read: A 10 cycle (1 second/cycle) baseline measurement is taken and then the FDSS online 1536 pintool delivers 23 nl of compound library (as well as dopamine controls) to the plate. The plate is measured for kinetically at 1 cycle/sec for 180 seconds. Following the 180 second read, 1 ul of an EC80 (negative modulation assay) is delivered by an onboard pipette head. Measurements are taken kinetically for an additional 180 seconds.
# Chain of D(2) dopamine receptor (Homo sapiens) (P14416 whole entry, looked up): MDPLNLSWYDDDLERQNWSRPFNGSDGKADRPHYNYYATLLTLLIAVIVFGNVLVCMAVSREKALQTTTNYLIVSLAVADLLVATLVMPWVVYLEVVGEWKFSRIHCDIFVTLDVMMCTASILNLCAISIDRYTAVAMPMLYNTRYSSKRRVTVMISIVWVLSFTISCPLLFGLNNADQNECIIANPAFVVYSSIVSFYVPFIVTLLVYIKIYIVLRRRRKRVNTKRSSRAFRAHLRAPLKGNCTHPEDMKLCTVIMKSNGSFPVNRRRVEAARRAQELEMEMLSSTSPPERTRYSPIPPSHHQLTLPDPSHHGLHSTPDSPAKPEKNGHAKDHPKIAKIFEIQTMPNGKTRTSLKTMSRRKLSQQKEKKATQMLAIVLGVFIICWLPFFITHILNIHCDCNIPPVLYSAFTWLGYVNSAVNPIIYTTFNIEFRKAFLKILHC
row,Compound,inhibition
1,CC(OC(=O)CN1C(=O)c2ccccc2C1=O)C(=O)c1ccccc1 (stereo not given),10.6%
2,CCOc1ccc(C(=O)NCC(=O)N2CCN(c3ccc(C(F)(F)F)cn3)CC2)cc1,-6.45%
3,CC1CCCCC12NC(=O)N(CC(=O)Nc1ccc(S(=O)(=O)Nc3ncccn3)cc1)C2=O (stereo not given),14.7%
4,CCC(C(=O)OCCN(CC)CC)c1ccccc1 (stereo not given),6.37%
5,CCOc1c(OC)cc(C2C(C#N)=C(N)Oc3n[nH]c(-c4ccncc4)c32)cc1OC (stereo not given),-9.43%
6,CC(C)CCN1CCC(C)(NC(=O)c2ccccc2)C1=O (stereo not given),3.51%
7,c1ccc(-c2cnc(CN3CCN(c4ccccc4)CC3)o2)cc1,77.7% (active)
8,CN(CC(=O)NC1CCCCC1)S(=O)(=O)c1ccc(Br)s1,3.02%
9,COc1ccc(C(=O)OCC(=O)NCCCc2ccccc2)cc1OC,7.85%
10,O=C(CCNC(=O)c1ccccc1Cl)NCc1ccco1,-26.5%
11,Clc1ccc(C[n+]2cc(-c3ccc(Cl)cc3)n3c2CCC3)cc1,44.4% (active)
12,Cc1c(C(=O)Nc2ccccn2)oc2ccc(Br)cc12,-19.8%
13,O=C(C1CCC1)N1CCN(c2ccccc2)CC1,1.73%
14,Cc1c(/C=N\NC(=O)c2cc3ccccc3o2)c2ccccc2n1C,33.1% (active)
15,O=c1c2ccccc2ccc2ccc(P(=O)(O)O)cc12,1.32%
16,CN(C)S(=O)(=O)c1cccc(NC(=O)COc2ccc3ccccc3c2)c1,7.96%
17,COC(=O)c1cccc(NC(=O)CN2CCC(NC(=O)c3cc(OC)c(OC)c(OC)c3)CC2)c1,-8.24%
18,Cc1ccc(CC(=O)Nc2ccc(S(=O)(=O)N3CCOCC3)cc2)cc1C,19%
19,O=C(NCCCN1CCCCCC1)C1CC(=O)N(C2CCCC2)C1 (stereo not given),-15.4%
20,O=C(CSc1ccccc1)Nc1cccc(S(=O)(=O)N2CCOCC2)c1,12.8%
21,CC(CN1CCOCC1)OC(=O)c1ccc(C(C)(C)C)cc1 (stereo not given),70.8% (active)
22,CN(C)CCOC1c2ccccc2-c2ccccc21,-3.38%
23,CCOCc1c(C(=O)N2CCN(Cc3ccc(Br)s3)CC2)oc2ccccc12,32.1% (active)

row,Compound,inhibition
1,Cc1ccnc(NC(=O)C(C)N2C(=O)c3ccccc3C2=O)c1 (stereo not given),-8.26%
2,CCOc1ccc(NS(=O)(=O)c2ccc(Cl)c(C(=O)N(C)Cc3cccnc3)c2)cc1,10.8%
3,CC1CCCN(C(=O)c2cc(-c3ccco3)nc3ccccc23)C1 (stereo not given),-3.9%
4,NS(=O)(=O)c1ccc(NC(=O)COC(=O)CCc2c[nH]c3ccccc23)cc1,2.49%
5,O=C(COC(=O)c1c(Cl)cccc1Cl)Nc1cccc(S(=O)(=O)NC2=NCCCCC2)c1,-9.77%
6,O=C(CN1C(=O)NC2(CCCCC2)C1=O)N1CCN(C(=O)c2cccs2)CC1,-4.48%
7,C=CCN1C(=O)C(O)(CC(=O)c2ccc(Cl)cc2)c2ccccc21 (stereo not given),0.63%
8,CNS(=O)(=O)c1cccc(C(=O)OCC(=O)N2c3ccccc3NC(=O)C2(C)C)c1,-3.21%
9,CN(CC(=O)Nc1c(Cl)cccc1Cl)C(=O)CC1OC(=O)c2ccccc21 (stereo not given),4.45%
10,COc1ccc(C2CC(c3cccs3)=NN2C(=O)CSc2nncs2)cc1OC (stereo not given),-4.05%
11,CCN(CCCCOC(=O)c1ccc(OC)c(OC)c1)C(C)Cc1ccc(OC)cc1 (stereo not given),43.6% (active)
12,O=C(Nc1cccc(C(=O)NC2CC2)c1)c1ccc(F)c(S(=O)(=O)N2CCOCC2)c1,-7.88%
13,O=C1C=C(c2cc(C(F)(F)F)cc(C(F)(F)F)c2)C[C@@H](c2ccc3c(c2)OCO3)C1,8.46%
14,CC1(C)CC(=O)C=C(c2cccc3c2Oc2ccccc2S3)C1,2.71%
15,Cc1cccc(C(=O)NCc2nnc(SC(C)C(=O)Nc3nnc(C)s3)n2C)c1 (stereo not given),8.11%
16,O=C(NCC(c1ccco1)N1CCc2ccccc21)c1cccc(F)c1 (stereo not given),5.81%
17,COc1ccc(NC(=O)c2sccc2SCC#N)cc1,31.6% (active)
18,OC(COc1ccc(Br)cc1)CN1CCCC1 (stereo not given),15.6%
19,COc1ccccc1C1=CC(=O)C[C@H](c2ccc(F)cc2)C1,4.4%
20,CC(=O)C1=C(C)NC2=C(C(=O)CC(C)(C)C2)C1C (stereo not given),34% (active)
21,Cc1ccc(CN2CCN(Cc3cn(C)nc3-c3ccccc3)CC2CCO)o1 (stereo not given),9.07%
22,CCCN(C(=O)c1nc2nccc(C)n2n1)c1c(N)n(Cc2ccccc2)c(=O)[nH]c1=O,13.1%
